In PubChem BioAssay (NCATS):
Inconclusive results are not listed. Calls of active or inactive are those of the source. The call rests on the fitted dose curve; in most records, active means well fitted inhibition curve with a large enough effect; inconclusive means small, poorly fitted or top-dose-only effect; inactive means no such curve, though single readings can be large or run the other way.

These compounds were tested against Glutaminase kidney isoform, mitochondrial (Homo sapiens) (UniProt O94925) (assay: qHTS for Inhibitors of Glutaminase (GLS): LOPAC Validation (AID 624146; further: nearly all actives have a fitted effect of over 60% in size;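 on activity change, negative = inhibition: glutamate product detected by oxidase and peroxidase coupled Amplex red fluorescence gain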)). Conditions: glutaminase enzyme activity inhibition; series mostly up to 46.1 µM; activity change, negative = inhibition: at the top concentration.
Description: Glutaminase (GLS) catalyzes the hydrolysis of glutamine into glutamate and ammonia. It plays a critical role in glutaminolysis, which is an important energy source for proliferating cells. It was shown that c-Myc, an oncogenic transcription factor known to regulate microRNAs and to stimulate cell proliferation, increases glutamine metabolism by stimulating the expression of GLS via direct suppression of miR23a and miR23b.
GLS is also thought to play a pathogenic role on HAD using a human HIV-1 infected macrophage system. […] GLS inhibition limits glutamate release and provides neuroprotection against HIV-1 infected macrophages.
The overall goal of this project is to identify small molecule inhibitors of GLS through quantitative high throughput screening (qHTS) of the MLSMR. A validated potent and selective inhibitor can be used as a tool molecule to further study the pharmacology of its target as well as explore its potential therapeutic application in cancer and inflammatory neurological disorders, such as HIV1-associated dementia (HAD) and multiple sclerosis.
NIH Chemical Genomics Center [NCGC]
NIH Molecular Libraries Probe Centers Network [MLPCN]
Assay Submitter (PI): Barbara S. Slusher, Johns Hopkins University
Three 3 uL of hKGA is dispensed into black well 1536-well plates in 45 mM KH2PO4 (pH 8.2), 0.02% Tween-20. Then 23 nL of compounds are added through pin tool transfer. To this, 1 uL of 1mM L-Glutamine and 1 uL of a solution of L-Glutamateoxidase, HRP, Amplex red are added. Plate is centrifuged for 25 sec before an initial fluorescence read is obtained on the ViewLux, after 30 min of RT incubation, the final read is taken on the ViewLux.
On the % scale 0 is the no-effect control and ±100 the full control effect; potency means the concentration at half of the fitted maximal effect.

Sequence of Glutaminase kidney isoform, mitochondrial (Homo sapiens) (O94925 whole entry, looked up, canonical isoform): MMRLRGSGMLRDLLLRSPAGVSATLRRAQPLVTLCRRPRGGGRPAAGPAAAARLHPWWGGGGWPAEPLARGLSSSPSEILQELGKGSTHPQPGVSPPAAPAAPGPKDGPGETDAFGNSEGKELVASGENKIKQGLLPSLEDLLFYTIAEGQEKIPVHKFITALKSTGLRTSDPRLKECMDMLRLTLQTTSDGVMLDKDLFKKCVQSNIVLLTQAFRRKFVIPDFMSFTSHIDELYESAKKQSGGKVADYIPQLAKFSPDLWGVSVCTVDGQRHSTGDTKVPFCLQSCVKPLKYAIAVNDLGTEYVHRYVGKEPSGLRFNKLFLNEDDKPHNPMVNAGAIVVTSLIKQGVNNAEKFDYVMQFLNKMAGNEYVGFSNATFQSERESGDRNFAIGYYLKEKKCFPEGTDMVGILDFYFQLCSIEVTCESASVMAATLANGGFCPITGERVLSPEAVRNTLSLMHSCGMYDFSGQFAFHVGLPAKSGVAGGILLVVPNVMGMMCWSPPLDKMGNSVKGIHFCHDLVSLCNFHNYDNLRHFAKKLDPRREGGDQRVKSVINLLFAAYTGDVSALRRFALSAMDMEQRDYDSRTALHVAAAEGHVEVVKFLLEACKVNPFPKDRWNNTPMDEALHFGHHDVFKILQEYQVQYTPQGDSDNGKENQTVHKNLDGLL

Compound	activity change, negative = inhibition	Potency
C#CCN1C(C)=C(C(=O)OC)C(c2cccc([N+](=O)[O-])c2)C(C(=O)OCC)=C1C (stereo not given)	-31% (inactive)	
NO	-15.6% (inactive)	
N[C@@H](CC(=O)O)C(=O)O	-17.8% (inactive)	
CC1CN(S(=O)(=O)c2cccc3cnccc23)CCN1 (stereo not given)	-0.748% (inactive)	
C=C[C@H]1CN2CC[C@@H]1C[C@@H]2[C@@H](O)c1ccnc2ccc(OC)cc12	-3.08% (inactive)	
COc1cc2nc(N3CCN(C(=O)OCc4ccccc4)C(C(=O)NC(C)(C)C)C3)nc(N)c2cc1OC (stereo not given)	-7.86% (inactive)	
Nc1nc(Cl)nc2c1ncn2[C@@H]1O[C@H](CO)[C@@H](O)[C@H]1O	-16.2% (inactive)	
NC(CCCP(=O)(O)O)C(=O)O (stereo not given)	-25.4% (inactive)	
c1ccc(-c2ccccn2)nc1	-8.12% (inactive)	
O=C(O)CCCC[C@@H]1CCSS1	-14.5% (inactive)	
CCCCCCCCCCCCCCCC(=O)NCC(COP(=O)([O-])OCC[N+](C)(C)C)OCC (stereo not given)	-12.5% (inactive)	
N#C/C(=C\c1c[nH]c2ccccc12)C(=O)c1ccc(O)c(O)c1		1.12 µM (active)
CO/S(=N\S(=O)(=O)c1ccc(Cl)cc1)c1ccc([N+](=O)[O-])cc1 (stereo not given)	-13% (inactive)	
C=CC(C)=C[C@@]1(C)SC(=O)C(C)=C1O	-18.1% (inactive)	
CC(C)(C)c1ccc(S(=O)(=O)/C=C/C#N)cc1		7.08 µM (active)
NC(=O)C(=O)O	-15.7% (inactive)	
C=C[C@@H]1CN2CC[C@@H]1C[C@H]2[C@H](O)c1ccnc2ccc(OC)cc12	9% (inactive)	
CCN(CC)c1ncnc2c1ncn2[C@@H]1O[C@H](COP(=O)(O)OP(=O)(O)C(Br)(Br)P(=O)(O)O)[C@@H](O)[C@H]1O	73% (inactive)	
N=c1ccn2c(n1)O[C@H]1[C@H](O)[C@@H](CO)O[C@H]12	38.5% (inactive)	
NC[C@H]1O[C@@H](n2cnc3c(N)ncnc32)[C@H](O)[C@@H]1O	-16.9% (inactive)	

Compound	activity change, negative = inhibition	Potency
CC(C)(C=O)Cc1cc(C(C)(C)C)c(O)c(C(C)(C)C)c1		2.51 µM (active)
CN1CCc2cccc3c2C1Cc1ccc(O)c(O)c1-3 (stereo not given)		4.47 µM (active)
Cn1ncc(S(=O)(=O)Cc2ccccc2)c(Br)c1=O	-12.5% (inactive)	
N=C(N)SCCc1ccc(CCSC(=N)N)cc1	-21.4% (inactive)	
O=C1C(SCCO)=C(SCCO)C(=O)c2ccccc21		10 µM (active)
Cc1ccc(S(=O)(=O)/C=C/C#N)cc1		12.6 µM (active)
O=C(c1ccc(OCCCc2cnc[nH]2)cc1)C1CC1	-26.2% (inactive)	
Ic1ccc(N2CCN(Cc3c[nH]c4ncccc34)CC2)cc1	31.4% (inactive)	
CN1CCC[C@H]1c1cccnc1	-21.8% (inactive)	
c1cnc2c(c1)ccc1cccnc12	-2.05% (inactive)	
C[C@@H](CN1CCC(Cc2ccccc2)CC1)[C@@H](O)c1ccc(O)cc1	-6.95% (inactive)	
CN(C)c1ccc(/C=C2\C(=O)Nc3ccccc32)cc1	-16.5% (inactive)	
Cc1ccc(O)c(N=Nc2ccccc2)n1	-12.3% (inactive)	
NCCCS(=O)(=O)O	-17.9% (inactive)	
COc1ccccc1N1CCN(CCN(C(=O)c2ccc(I)cc2)c2ccccn2)CC1	-16.4% (inactive)	
Nc1ncnc2c1ncn2[C@@H]1O[C@H](COP(=O)(O)OP(=O)(O)OP(=O)(O)OP(=O)(O)OC[C@@H]2O[C@H](n3cnc4c(N)ncnc43)[C@@H](O)[C@H]2O)[C@@H](O)[C@H]1O	-7% (inactive)	
CC(=O)N[C@H](C(=O)O)C(C)(C)SN=O	-9.54% (inactive)	
CN1CCc2cc(NC(=O)Nc3cccnc3)ccc21	-21.5% (inactive)	
CN1[C@@H](CC(=O)c2ccccc2)CCC[C@H]1C[C@H](O)c1ccccc1	-15.1% (inactive)	
CN(C)c1nc2c(Br)c(Br)c(Br)c(Br)c2[nH]1	-17.6% (inactive)	
